Inconclusive results are not listed. Activity calls are given as the source filed them. Rule for the calls: active = hit-call score of the fitted dose curve at least 0.9, where 1 is the maximum; inconclusive = response in the unintended direction; inactive = score below 0.9.
target: Ratio of Nucleoli Translocation and Cytoplasm, AR (gene 367) (UniProt P10275); test: UPITT_HCI_U2OS_AR_TIF2_Nucleoli_Cytoplasm_Ratio_Antagonist: University of Pittsburgh U2OS Androgen Receptor-Transcriptional Intermediary Factor 2 (AR-TIF2) Antagonism High Content Imaging Assay for Ratio of Nucleoli Translocation and Cytoplasm (AID 2283999);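 note: antagonists lower the DHT-driven ratio of nucleolar to cytoplasmic red signal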
Sequence (P10275 whole entry, looked up, the tested form may be a part): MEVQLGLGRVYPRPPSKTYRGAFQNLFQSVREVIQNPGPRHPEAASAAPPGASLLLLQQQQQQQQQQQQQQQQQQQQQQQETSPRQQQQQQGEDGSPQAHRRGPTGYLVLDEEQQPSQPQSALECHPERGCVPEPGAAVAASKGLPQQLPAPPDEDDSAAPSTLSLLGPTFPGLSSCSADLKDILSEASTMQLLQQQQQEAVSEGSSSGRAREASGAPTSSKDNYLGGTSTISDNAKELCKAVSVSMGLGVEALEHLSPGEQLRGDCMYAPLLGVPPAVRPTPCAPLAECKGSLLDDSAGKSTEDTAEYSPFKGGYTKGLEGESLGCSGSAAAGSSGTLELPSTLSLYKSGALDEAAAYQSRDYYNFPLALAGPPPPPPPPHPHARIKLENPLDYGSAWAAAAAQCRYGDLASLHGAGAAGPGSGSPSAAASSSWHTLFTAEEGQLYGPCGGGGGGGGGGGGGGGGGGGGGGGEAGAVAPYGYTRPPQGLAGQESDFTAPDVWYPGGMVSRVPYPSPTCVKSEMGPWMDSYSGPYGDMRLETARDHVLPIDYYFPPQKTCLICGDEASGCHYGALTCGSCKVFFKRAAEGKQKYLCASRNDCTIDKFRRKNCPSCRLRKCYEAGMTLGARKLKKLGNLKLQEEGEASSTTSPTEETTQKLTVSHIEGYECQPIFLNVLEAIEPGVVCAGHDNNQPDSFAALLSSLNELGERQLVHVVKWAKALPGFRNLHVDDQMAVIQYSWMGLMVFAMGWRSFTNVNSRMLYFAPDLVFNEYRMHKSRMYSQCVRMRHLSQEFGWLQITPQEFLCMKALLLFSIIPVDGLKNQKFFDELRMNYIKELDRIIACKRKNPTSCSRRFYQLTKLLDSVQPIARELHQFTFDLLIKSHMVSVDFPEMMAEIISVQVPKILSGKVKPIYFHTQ
Description: UPITT_AR_TIF2_PPIB is a cell-based, high-content imaging assay that uses U2OS, a human osteosarcoma cell line, expressing a human androgen receptor fused to red fluorescent protein and the coactivator TIF2 fused to green fluorescent protein. UPITT_HCI_U2OS_AR_TIF2_Nucleoli_Cytoplasm_Ratio_Antagonist is one of four assay components measured from the UPITT_AR_TIF2_PPIB assay. It is designed to make measurements of the ratio of red fluorescence localized in the nucleolar region of the cell nucleus to red fluorescence localized in the cytoplasm as detected with high-content fluorescent imaging.Data from the assay component UPITT_HCI_U2OS_AR_TIF2_Nucleoli_Cytoplasm_Ratio_Antagonist was analyzed into 1 assay endpoint. This assay endpoint, UPITT_HCI_U2OS_AR_TIF2_Nucleoli_Cytoplasm_Ratio_Antagonist, was analyzed in the positive analysis fitting direction relative to DHT as the baseline of activity. Using a type of binding reporter, measures of receptor for loss-of-signal activity can be used to understand the binding at the pathway-level as it relates to the gene AR.
Daughter plates containing 2 uL of 10 mM compounds in DMSO were prepared and replicated from the 384-well Library of Pharmacologically Active Compounds (LOPAC) master plates using the Bravo outfitted with a 384-well transfer head. Aluminum adhesive plate seals were applied with an Abgene Seal-IT 100 (Rochester, NY) plate sealer, and the plates were stored at -20 C in a Matrical MatriMinistore (Spokane, WA) automated compound storage and retrieval system. For screening, LOPAC daughter plates were withdrawn from -20C storage, thawed to ambient temperature, centrifuged 1-2 min at 50 g, and the plate seals were removed before the transfer of 98 uL of serum-free tissue culture medium (SFM) into wells using the BioTek Microflo liquid handler (BioTek, Winooski, VT) to generate a 200 uM intermediate stock concentration of library compounds (2.0% DMSO). The diluted compounds were mixed by repeated aspiration and dispensation using a 384-well P30 dispensing head on the Evolution P3 (EP3) liquid handling platform (PerkinElmer, Waltham, MA) and then 5 uL of diluted compounds was transferred to the wells of assay plates. In the LOPAC screen, compounds were individually tested at a final concentration of 20 uM (0.2% DMSO). After the diluted compounds had been transferred from the daughter plates to the primary HCS assay plates, aluminum adhesive plate seals were applied and the diluted daughter plates were stored frozen at -20C. To confirm active compounds identified in the primary screen, we withdrew the LOPAC daughter plates containing the 200 uM intermediate concentration of library compounds (2.0% DMSO) from -20C storage, thawed them to ambient temperature, centrifuged them for 1-2 min at 50 g, and removed the plate seals. A work list was generated to direct the Multiprobe Janus liquid handling platform (PerkinElmer) to cherry pick 75 uL from the wells of the diluted daughter plates that were flagged active in the primary screen and to reformat these into a 384-well plate hit confirmation daughter plate. Five microliters of primary HCS active compounds was then transferred into triplicate wells of assay plates using a 384-well P30 dispensing head on the Evolution P3 (EP3) liquid handling platform (PerkinElmer). […] Daughter plates containing 2 uL of the serially diluted compounds in DMSO were prepared and replicated from the 384-well serial dilution master plates using the Bravo outfitted with a 384-well transfer head. Aluminum adhesive plate seals were applied and plates were stored at -20C. For testing in the bioassays, daughter plates were withdrawn from -20C storage, thawed to ambient temperature, centrifuged for 1-2 min at 50 g, and the plate seals were removed before the transfer of 38 uL of SFM into wells using the BioTek Microflo liquid handler (BioTek) to generate an intermediate stock concentration of library compounds ranging from 1.95 to 500 uM (5.0% DMSO). […]

| Compound | outcome | AC50 |
| --- | --- | --- |
| COP(=S)(OC)Oc1cc(Cl)c(Cl)cc1Cl | inactive | – |
| CC12CC1(C)C(=O)N(c1cc(Cl)cc(Cl)c1)C2=O (stereo unspecified) | inactive | – |
| O=c1[nH]c(=O)[nH]c(=O)[nH]1 | inactive | – |
| Clc1ccc(COC(Cn2ccnc2)c2ccc(Cl)cc2Cl)cc1 (stereo unspecified) | inactive | – |
| Cc1ccc2ccccc2c1C | inactive | – |
| COP(=O)(OC)OC | inactive | – |
| CCC1(c2ccc(N)cc2)CCC(=O)NC1=O (stereo unspecified) | inactive | – |
| CC(C)(C)CC(C)(C)c1ccc(O)cc1 | inactive | – |
| CC(C)c1cccc(C(C)C)c1O | inactive | – |
| CC(C)(c1ccc(OCC2CO2)cc1)c1ccc(OCC2CO2)cc1 (stereo unspecified) | – | 38.1 µM (active) |
| O=[N+]([O-])c1ccc(O)c([N+](=O)[O-])c1 | inactive | – |
| COP(=S)(OC)Oc1ccc(Sc2ccc(OP(=S)(OC)OC)cc2)cc1 | inactive | – |
| CCOP(=S)(OCC)Oc1nc(Cl)c(Cl)cc1Cl | inactive | – |
| C[C@H]1O[C@@H](O[C@H]2[C@@H](O)C[C@H](O[C@H]3[C@@H](O)C[C@H](O[C@H]4CC[C@@]5(C)[C@H](CC[C@@H]6[C@@H]5CC[C@]5(C)[C@@H](C7=CC(=O)OC7)CC[C@]65O)C4)O[C@@H]3C)O[C@@H]2C)C[C@H](O)[C@@H]1O | inactive | – |
| Cl/C=C\C[N+]12CN3CN(CN(C3)C1)C2 | – | 50 µM (active) |
| COP(=O)(OC)O/C(=C\Cl)c1cc(Cl)c(Cl)cc1Cl | inactive | – |
| CC(=O)[O][Hg][c]1ccccc1 | – | 0.424 µM (active) |
| CN(CCCC(=O)c1cccnc1)N=O | inactive | – |
| C=CCc1ccc(OC)cc1 | inactive | – |
| O=C1C2(Cl)C3(Cl)C4(Cl)C(Cl)(Cl)C5(Cl)C3(Cl)C1(Cl)C5(Cl)C24Cl (stereo unspecified) | – | 13.7 µM (active) |
| CCC(=O)C(CC(C)N(C)C)(c1ccccc1)c1ccccc1 (stereo unspecified) | inactive | – |
| C=CC(=O)OCCCCCC(C)C | inactive | – |
| CCSC(C)CC1CC(=O)C(C(CC)=NOC/C=C/Cl)=C(O)C1 (stereo unspecified) | inactive | – |
| c1cc[c]([Hg][c]2ccccc2)cc1 | – | 85.1 µM (active) |
| Cc1ccccc1C(=O)Nc1cccc(OC(C)C)c1 | inactive | – |
| CCCCCCCCc1ccc(O)cc1 | inactive | – |

From PubChem BioAssay (EPA / NIEHS)
